Measured values: PubChem BioAssay (Tox21)
“And” between values parts separate entries of the source, which are not always exact repeats. Equal entries are not always repeated. Results filed as inconclusive are left out. Where a call stands in place of a potency, no number is given. Some compounds were tested as several samples or in several runs, with calls that do not always agree. The source made the active and inactive calls. Unless noted, the call rests on the fitted dose curve; in most records, active means well fitted curve in the direction sought with a large enough effect in the repeat runs; inconclusive means weak or mixed curves; inactive means no such curve, though single readings can be large; an effect the other way counts as inactive or inconclusive.

How the values were obtained:
[1] = qHTS assay to identify small molecule agonists of the hypoxia (HIF-1) signaling pathway - cell viability counter screen (AID 1224844; calls by dose curve; further: nearly all actives have a fitted effect of over 50% in size; further: potency means the concentration at half of the fitted maximal effect); settings: HRE-bla ME-180 viability, CellTiter-Glo luminescence, 17 h; series mostly up to 76.8 µM
How it was run: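 Same wells as the HIF-1 reporter screen; ME-180 cells carrying HRE-bla, 17 hr treatment at 37C; CellTiter-Glo luminescence read after 30 min at room temperature.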

[2] = qHTS assay to identify small molecule agonists of H2AX (AID 1224845; active means well fitted activation curve with a large enough effect in the signal ratio in the repeat runs, not every such curve was filed as active; the % refers to the signal ratio; further: potency means the concentration at half of the fitted maximal effect); settings: CHO-K1 phospho-H2AX Ser139 HTRF, 3 h; series mostly up to 154 µM
How it was run: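 Phospho-H2AX Ser139 measured by HTRF (ex 320 nm; em 665 and 620 nm) after 24 hr antibody incubation. Compounds, 15 concentrations, 0.76% DMSO, were applied to CHO-K1 cells for 3hr at 37C before lysis.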

[3] = qHTS assay to identify small molecule agonists of the hypoxia (HIF-1) signaling pathway (AID 1224846; active means well fitted activation curve with a large enough effect in the signal ratio in the repeat runs, not every such curve was filed as active; the % refers to the signal ratio); settings: HRE-bla ME-180 cells, beta-lactamase ratio, 17 h; series mostly up to 76.8 µM
How it was run: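 In ME-180 cells bearing an HRE-bla construct, 17 h treatment with DMSO-dissolved compounds at 37C was followed by CCF4-AM loading to quantify reporter induction.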

[4] = qHTS assay to identify small molecule agonists of H2AX - cell viability counter screen (AID 1224847; calls by dose curve; further: nearly all actives have a fitted effect of over 30% in size; further: potency means the concentration at half of the fitted maximal effect); settings: CHO-K1 viability, CellTiter-Glo luminescence, 3 h; series mostly up to 154 µM
How it was run: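 Read-out: CellTiter-Glo luminescence, 30 min RT. Cells: wild-type CHO-K1, 1000/well, 10% FBS, plated overnight at 37C. Treatment: 15 concentrations, 3 hr, 37C, 0.76% DMSO.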

[5] = qHTS RealTime-Glo MT Cell Viability Assay in HepG2 cells - 24 hour (AID 1224867); settings: RealTime-Glo luminescence; series mostly up to 76.8 µM; further: nearly all actives have a fitted effect of over 50% in size; further: potency means the concentration at half of the fitted maximal effect
How it was run: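 Tox21 10K library screened in qHTS format on HepG2 cells carrying RealTime-Glo reagents. Compounds were added after a 5 h preincubation, and the luminescent signal from continuous culture was measured repeatedly during 40 h treatment.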

[6] = qHTS RealTime-Glo MT Cell Viability Assay in HEK293 cells - 32 hour (AID 1224868); settings: RealTime-Glo luminescence; series mostly up to 76.8 µM; further: nearly all actives have a fitted effect of over 50% in size; further: potency means the concentration at half of the fitted maximal effect
How it was run: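 Luminescence generated by NanoLuc from substrate produced by living HEK293 cells served as the viability signal. Each value reflects the reading at its stated time point during continuous 40 h compound exposure at 37 C.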

[7] = A CellTox Green Cytotoxicity Assay to monitor cytotoxicity in HEK293 cells - 0 hour (AID 1224869); settings: CellTox Green fluorescence; series mostly up to 76.8 µM; further: nearly all actives have a fitted effect of over 50% in size; further: potency means the concentration at half of the fitted maximal effect
How it was run: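 Homogeneous no-lysis format: HEK293 cell suspension mixed with CellTox Green reagent, seeded, incubated 5 h at 37 C/5% CO2, then dosed by pintool with compound in DMSO.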

[8] = qHTS RealTime-Glo MT Cell Viability Assay in HepG2 cells - 40 hour (AID 1224870); settings: RealTime-Glo luminescence; series mostly up to 76.8 µM; further: nearly all actives have a fitted effect of over 50% in size; further: potency means the concentration at half of the fitted maximal effect
How it was run: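 Real-time viability: cells seeded at 600 per well together with NanoLuc and cell-permeant prosubstrate, compounds added after 5 h incubation. Luminescence tracked at 0, 8, 16, 24, 32 and 40 h of exposure.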

[9] = qHTS assay to identify small molecule antagonists of the estrogen related receptor (ERR) signaling pathway from Tox21 library (AID 1224848); settings: ERR reporter cell line, luciferase antagonist mode, 18 h; series mostly up to 92.4 µM; further: nearly all actives have a fitted effect of over 50% in size; further: potency means the concentration at half of the fitted maximal effect
How it was run: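 ERR cell line, 2,000 cells/well. 6 h settle, then compound (DMSO) added; 18 h at 37 C; ONE-Glo luminescence after 30 min RT.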

[10] = qHTS assay to identify small molecule agonists of the estrogen related receptor (ERR) signaling pathway from Tox21 library (AID 1224849; calls by dose curve; further: nearly all actives have a fitted effect of over 15% in size); settings: ERR reporter cell line, ONE-Glo luciferase, 18 h
How it was run: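 Reporter cells (ERR, NTP source) treated with Tox21 10K compounds 18 h, 37 C. Readout: ONE-Glo luminescence, 30 min RT.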

Structure (SMILES)	Potency [1]	Potency [2]	outcome [3]	Potency [4]	Potency [5]	Potency [6]	Potency [7]	Potency [8]	Potency [9]	activity change, positive = activation ([10]; at 92.4 µM (top of the series))	activity change, positive = activation ([10]; at 42.5 µM (top of the series))
CS(=O)(=O)NC(=O)c1cc(Oc2ccc(C(F)(F)F)cc2Cl)ccc1[N+](=O)[O-]	inactive	inactive	inactive	inactive	inactive	inactive	inactive	inactive			
O=C1Nc2ccc(Cl)cc2C(c2ccccc2)=NC1O (centres undefined)	inactive	inactive	inactive	inactive	inactive	inactive		inactive	inactive	-20.3% (inactive) and -12.2% (inactive)	
CCC/C=N/O	inactive	inactive	inactive	inactive	inactive	inactive	inactive	inactive			
O=S(=O)(O)C(F)(F)C(F)(F)C(F)(F)C(F)(F)C(F)(F)C(F)(F)C(F)(F)C(F)(F)F	33 µM (active) and 49 µM (active) and 12.3 µM (active)	inactive	inactive	inactive	inactive	inactive	inactive	inactive	inactive	-7.99% (inactive) and -0.0044% (inactive) and -21.1% (inactive)	
CNC(=O)Oc1cccc2c1OC(C)(C)C2	inactive	inactive	inactive	inactive	inactive	inactive	inactive	inactive	inactive	3.12% (inactive) and 1.27% (inactive)	
CSc1nc(NC(C)C)nc(NC(C)C)n1	inactive	inactive	inactive	inactive	inactive	inactive		inactive	inactive	-11% (inactive) and -12.6% (inactive)	
O=P(OCCCl)(OCCCl)OCCCl	inactive	inactive	inactive	inactive	inactive	inactive		inactive	inactive	1.87% (inactive) and 3.07% (inactive)	
CCCCOCCOC(C)=O	inactive	inactive	inactive	inactive	inactive	inactive		inactive	inactive	1.87% (inactive) and 10.2% (inactive)	
Brc1ccc(Br)cc1	inactive	inactive	inactive	inactive	inactive	inactive	inactive	inactive	inactive	7.62% (inactive) and 5.83% (inactive)	
COP(=S)(OC)SCn1nnc2ccccc2c1=O	inactive	inactive	inactive	inactive	inactive		inactive	inactive	53.4 µM (active) and 61.1 µM (active)	-43.4% (inactive) and -47.5% (inactive)	
OC(c1ccc(Cl)cc1)(c1cncnc1)c1ccccc1Cl (centres undefined)	inactive	91.4 µM (active) and inactive	inactive	115 µM (active)	31.4 µM (active)	6.27 µM (active) and 24.5 µM (active)		17.7 µM (active) and inactive	11.1 µM (active) and 54.5 µM (active)	-83.4% (inactive) and -41.2% (inactive)	
CC(C)(O)C#N	inactive	inactive	inactive	inactive	inactive	inactive	inactive	inactive			
O=[N+]([O-])/N=C1\NCCN1Cc1ccc(Cl)nc1	inactive	inactive	inactive	inactive	inactive	inactive	inactive	inactive	inactive	-0.637% (inactive)	0.753% (inactive)
C=CC(Cl)CCl (centres undefined)	inactive	inactive	inactive	inactive	inactive	inactive	inactive	inactive			
c1ccc(C2CO2)cc1 (centres undefined)	inactive	inactive	inactive	inactive	inactive	inactive	inactive	inactive			
C[C@]12CC[C@H]3[C@@H](CCC4=CC(=O)CC[C@@H]43)[C@@H]1CC[C@@H]2O	inactive	99.8 µM (active)	inactive	inactive	inactive	inactive	inactive	inactive			
O=C1CCCO1	inactive	inactive	inactive	inactive	inactive	inactive		inactive	inactive	3.83% (inactive) and -0.0508% (inactive)	
OCCOCCO	inactive	inactive	inactive	inactive	inactive	inactive	inactive	inactive			
Clc1cccc(Cl)c1	inactive	inactive	inactive	inactive	inactive	inactive	inactive	inactive	inactive	-0.0986% (inactive) and 9.44% (inactive)	

Structure (SMILES)	Potency [1]	Potency [2]	outcome [3]	Potency [4]	Potency [5]	Potency [6]	Potency [7]	Potency [8]	Potency [9]	activity change, positive = activation ([10]; at 92.4 µM (top of the series))	activity change, positive = activation ([10]; at 42.5 µM (top of the series))
O=C(O)c1nn(Cc2ccc(Cl)cc2Cl)c2ccccc12	inactive	inactive	inactive	inactive	inactive	inactive	inactive	inactive	inactive	-48% (inactive)	-5.39% (inactive)
CC(C)(O)C(=O)Nc1ccc([N+](=O)[O-])c(C(F)(F)F)c1	inactive	inactive	inactive	57.8 µM (active) and 73.6 µM (active)	inactive	25.1 µM (active) and 16 µM (active)	inactive	inactive	9.89 µM (active) and 17.8 µM (active)	-47.4% (inactive)	-39.6% (inactive)
CCCCCCCCCCCCCl	inactive	inactive	inactive	inactive	inactive	inactive	inactive and 24.5 µM (active)	inactive			
Cc1ccc([N+](=O)[O-])cc1	inactive	inactive	inactive	inactive	inactive	inactive	inactive	inactive			
Cc1cccc(N=Nc2ccc(N(C)C)cc2)c1	inactive	inactive	inactive	101 µM (active)	inactive		inactive	inactive	inactive	234% (active) and 86.9% (active)	
C=C(C)C#N	inactive	inactive	inactive	inactive	inactive	inactive and 5.49 µM (active)	inactive	inactive			
CCCCSP(=O)(SCCCC)SCCCC	inactive	inactive	inactive	inactive	inactive	inactive	inactive	inactive			
CCCCC(C#N)(Cn1cncn1)c1ccc(Cl)cc1 (centres undefined)	inactive	inactive	inactive	inactive	inactive	inactive	inactive	inactive	48.4 µM (active)	-34.1% (inactive) and -20% (inactive)	
Cc1cc(Cl)ccc1N=CN(C)C	inactive	inactive	inactive	inactive	inactive	inactive		inactive	inactive	-6.81% (inactive) and 2.85% (inactive)	
Clc1ccc(C(Cl)(Cl)Cl)cc1	inactive	inactive	inactive	inactive	inactive	inactive	inactive	inactive	inactive	-5.48% (inactive) and 0.497% (inactive)	
N#CC(c1ccccc1)c1ccccc1	inactive	inactive	inactive	inactive	inactive	inactive		inactive	inactive	-14.8% (inactive) and -8.2% (inactive)	
CCCCOCC1CO1 (centres undefined)	inactive	inactive	inactive	inactive	inactive	inactive	inactive and 19.5 µM (active)	inactive	inactive	0.0042% (inactive) and -11% (inactive)	
N#Cc1nn(-c2c(Cl)cc(C(F)(F)F)cc2Cl)c(N)c1S(=O)C(F)(F)F (centres undefined)	inactive	inactive	inactive	101 µM (active)	inactive	22 µM (active)	inactive	inactive	5.48 µM (active) and 11.9 µM (active)	-58.7% (inactive)	-52.7% (inactive)
CCOP(=O)(OCC)OCC	inactive	inactive	inactive	inactive	inactive	inactive	inactive	inactive	inactive	-7.79% (inactive) and 1.86% (inactive)	
CC(C)(C#N)N=NC(C)(C)C#N	inactive	inactive	inactive	inactive	inactive	inactive	inactive	inactive			
Cn1c(-c2ccccc2)cc(-c2ccccc2)[n+]1C	inactive	inactive	inactive	inactive	inactive	8.69 µM (active) and 24.5 µM (active)	inactive	inactive	17.2 µM (active) and 21.7 µM (active)	-54.1% (inactive) and -52.6% (inactive)	
CCNCC	inactive	inactive	inactive	inactive	inactive	inactive		inactive	inactive	1.09% (inactive) and 1.12% (inactive)	
COP(=S)(OC)Oc1ccc(S(=O)(=O)N(C)C)cc1	inactive	inactive	inactive	inactive	inactive	inactive	inactive	inactive	inactive	-12.4% (inactive)	-5.44% (inactive)
c1ccc2c(c1)Nc1ccccc1S2	inactive		inactive	inactive	inactive	11 µM (active) and 13.4 µM (active)		inactive	inactive	-21.3% (inactive)	-0.479% (inactive)
